Assay results from PubChem BioAssay.
Activity calls are given as the source filed them.

Key:
[1] = system: PRMT1 (protein arginine N-methyltransferase 1); experiment: small molecules binding arginine methyltransferase PRMT1 – biochemical, small-molecule microarray, 635 nm fluorescence, primary screen (AID 1088); conditions: higher = more signal;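 note: binding of Prmt1 protein to compounds spotted on small-molecule microarray slides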
[2] = growth effects on S. cerevisiae YJM789 – YJM789 clinical isolate, OD600, 24 h, basal, primary screen (AID 1089); conditions: higher = more signal, called active from +8 up or from −8 down;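 note: growth of clinical yeast isolate S. cerevisiae YJM 789 seeded 1000 cells per well; test concentration not given here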
[3] = S. pombe growth modifiers, basal conditions – strain 972, OD600, 24 h, no modulator, primary screen (AID 1090);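 note: basal condition with compound alone and no growth modifier present; test concentration not given here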; conditions: S. pombe 972 growth, higher = more signal, called active from +8 up or from −8 down
[4] = budding yeast growth modifiers under rapamycin – strain BY4716, OD600, 96 h, primary screen (AID 1091); note: test concentration not given here; conditions: S. cerevisiae BY4716 + rapamycin, higher = more signal, called active from +8 up or from −8 down
[5] = target: Torsin-1A-interacting protein 2 (Homo sapiens) (UniProt Q8NFQ8); experiment: small molecules binding lysate-expressed LULL1 – cell lysate, human LULL1 lysate, 635/667 nm fluorescence, primary screen (AID 1092); conditions: small-molecule microarray, hLULL1 lysate binding, 635 nm fluorescence; higher = more signal;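 note: probe is lysate of COS7 cells overexpressing human LULL1; score merges per-feature 667 nm fluorescence with signal-to-noise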
Chain of Torsin-1A-interacting protein 2 (Homo sapiens) (Q8NFQ8 whole entry, looked up): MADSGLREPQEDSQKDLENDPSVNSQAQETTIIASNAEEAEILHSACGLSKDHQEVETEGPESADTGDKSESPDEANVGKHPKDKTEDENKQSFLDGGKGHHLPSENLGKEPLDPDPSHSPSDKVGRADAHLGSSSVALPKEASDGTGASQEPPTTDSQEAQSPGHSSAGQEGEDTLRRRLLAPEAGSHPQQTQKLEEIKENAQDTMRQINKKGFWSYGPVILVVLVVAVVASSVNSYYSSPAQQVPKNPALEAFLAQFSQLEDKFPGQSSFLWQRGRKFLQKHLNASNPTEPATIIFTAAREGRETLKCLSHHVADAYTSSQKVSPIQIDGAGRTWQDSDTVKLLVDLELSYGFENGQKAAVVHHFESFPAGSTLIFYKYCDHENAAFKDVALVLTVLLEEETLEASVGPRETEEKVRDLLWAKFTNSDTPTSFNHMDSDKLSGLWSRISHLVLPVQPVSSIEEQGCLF

[6] = optical density change of DRC41 E. coli – strain DRC41, OD650, 24 h, E. coli filamentation project, primary screen (AID 1093);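 note: MC1000 strain lacking acrAB efflux and sulA so SOS filamentation is blocked; test concentration not given here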; conditions: E. coli DRC41 growth, higher = more signal, called active from +8 up or from −8 down
[7] = probe aLefty2 binding to arrayed compounds – biochemical, biotinylated probe, 635/667 nm fluorescence, primary screen (AID 1094); conditions: small-molecule microarray, higher = more signal;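 note: score merges spot fluorescence near 667 nm with spot signal-to-noise ratio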
[8] = system: Noggin (protein binding on small-molecule microarray); experiment: small molecules binding Noggin protein – biochemical, 635/667 nm fluorescence, primary screen (AID 1095); conditions: 635 nm fluorescence, higher = more signal;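 note: score merges 667 nm feature fluorescence with signal to noise over triplicate slides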
[9] = target: Neurogenic locus notch homolog protein 3 (Homo sapiens) (UniProt Q9UM47); experiment: small molecules binding NOTCH3 protein – biochemical, 635/667 nm fluorescence, primary screen (AID 1096); conditions: small-molecule microarray, 635 nm fluorescence, higher = more signal
Chain of Neurogenic locus notch homolog protein 3 (Homo sapiens) (Q9UM47 whole entry, looked up): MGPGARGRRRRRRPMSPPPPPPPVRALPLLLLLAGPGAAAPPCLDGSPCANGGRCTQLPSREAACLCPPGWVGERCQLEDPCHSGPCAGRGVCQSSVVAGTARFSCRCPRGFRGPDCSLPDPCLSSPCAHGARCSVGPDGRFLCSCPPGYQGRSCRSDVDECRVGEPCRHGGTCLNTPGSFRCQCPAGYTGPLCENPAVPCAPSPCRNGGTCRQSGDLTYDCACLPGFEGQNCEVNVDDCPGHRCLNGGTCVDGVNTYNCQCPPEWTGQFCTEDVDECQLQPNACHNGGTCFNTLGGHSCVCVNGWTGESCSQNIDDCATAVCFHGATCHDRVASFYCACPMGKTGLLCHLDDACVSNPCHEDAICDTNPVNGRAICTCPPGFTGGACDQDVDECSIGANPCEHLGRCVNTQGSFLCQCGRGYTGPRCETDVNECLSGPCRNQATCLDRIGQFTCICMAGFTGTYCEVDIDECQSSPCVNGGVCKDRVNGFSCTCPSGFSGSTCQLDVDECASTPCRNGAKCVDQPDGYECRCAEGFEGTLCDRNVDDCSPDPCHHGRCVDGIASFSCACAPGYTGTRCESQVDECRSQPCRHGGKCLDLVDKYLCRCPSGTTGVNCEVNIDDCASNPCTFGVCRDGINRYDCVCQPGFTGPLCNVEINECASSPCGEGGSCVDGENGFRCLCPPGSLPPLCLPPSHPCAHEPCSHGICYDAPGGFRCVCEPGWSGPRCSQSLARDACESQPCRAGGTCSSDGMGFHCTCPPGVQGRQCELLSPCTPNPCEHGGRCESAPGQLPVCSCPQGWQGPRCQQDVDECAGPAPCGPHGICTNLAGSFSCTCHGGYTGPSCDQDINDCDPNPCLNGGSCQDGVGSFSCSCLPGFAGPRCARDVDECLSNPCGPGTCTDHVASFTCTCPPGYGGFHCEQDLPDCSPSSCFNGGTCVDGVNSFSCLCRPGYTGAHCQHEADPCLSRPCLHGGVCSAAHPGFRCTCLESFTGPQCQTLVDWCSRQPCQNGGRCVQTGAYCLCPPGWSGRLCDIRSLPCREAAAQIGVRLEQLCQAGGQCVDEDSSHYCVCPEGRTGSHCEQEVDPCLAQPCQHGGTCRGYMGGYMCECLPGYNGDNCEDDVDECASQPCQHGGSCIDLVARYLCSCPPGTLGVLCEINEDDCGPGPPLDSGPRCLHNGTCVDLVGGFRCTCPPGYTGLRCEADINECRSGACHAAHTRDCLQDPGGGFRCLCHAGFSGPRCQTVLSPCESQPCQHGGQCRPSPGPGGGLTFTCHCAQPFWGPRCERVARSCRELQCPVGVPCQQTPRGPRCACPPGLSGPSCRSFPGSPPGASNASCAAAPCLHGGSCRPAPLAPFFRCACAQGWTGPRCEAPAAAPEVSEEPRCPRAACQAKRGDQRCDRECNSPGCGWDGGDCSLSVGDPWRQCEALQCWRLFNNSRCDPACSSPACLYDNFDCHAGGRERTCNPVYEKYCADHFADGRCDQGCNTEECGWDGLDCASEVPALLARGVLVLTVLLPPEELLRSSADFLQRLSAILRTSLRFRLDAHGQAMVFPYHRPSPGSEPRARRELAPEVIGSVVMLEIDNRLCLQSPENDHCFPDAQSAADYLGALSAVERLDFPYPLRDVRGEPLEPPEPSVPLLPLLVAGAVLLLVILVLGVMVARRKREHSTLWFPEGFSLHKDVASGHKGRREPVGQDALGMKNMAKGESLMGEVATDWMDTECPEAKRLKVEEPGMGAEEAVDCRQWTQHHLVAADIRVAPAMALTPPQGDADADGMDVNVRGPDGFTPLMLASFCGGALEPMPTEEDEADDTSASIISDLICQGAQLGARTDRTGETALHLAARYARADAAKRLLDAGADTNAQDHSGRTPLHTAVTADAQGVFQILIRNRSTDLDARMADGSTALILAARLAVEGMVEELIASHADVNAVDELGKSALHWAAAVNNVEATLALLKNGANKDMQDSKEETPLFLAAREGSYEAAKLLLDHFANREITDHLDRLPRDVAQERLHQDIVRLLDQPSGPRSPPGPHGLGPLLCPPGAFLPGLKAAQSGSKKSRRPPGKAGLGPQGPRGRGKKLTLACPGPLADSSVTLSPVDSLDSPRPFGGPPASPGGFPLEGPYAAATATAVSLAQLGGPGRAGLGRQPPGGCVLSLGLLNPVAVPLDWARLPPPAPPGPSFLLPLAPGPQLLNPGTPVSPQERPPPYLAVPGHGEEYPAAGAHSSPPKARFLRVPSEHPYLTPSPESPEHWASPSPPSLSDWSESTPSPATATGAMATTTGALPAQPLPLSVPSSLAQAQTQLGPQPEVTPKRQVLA

[10] = probe aEGFR binding to arrayed compounds – biochemical, biotinylated probe, 635/667 nm fluorescence, primary screen (AID 1097); conditions: small-molecule microarray, higher = more signal;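 note: probe is a biotinylated anti-EGFR antibody binding compounds printed on slides; score combines fluorescence near 667 nm and signal to noise of each spot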
[11] = system: Plasmodium falciparum Sir2 (PF13_0152, Sir2A); experiment: Plasmodium falciparum Sir2A binding compounds – biochemical, small-molecule microarray, 635 nm fluorescence, primary screen (AID 1098); conditions: fluorescence 635 nm, higher = more signal;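 note: score merges spot fluorescence intensity with its signal-to-noise ratio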
[12] = probe aDKK1 binding to arrayed compounds – biochemical, biotinylated probe, 635/667 nm fluorescence, primary screen (AID 1099); conditions: small-molecule microarray, higher = more signal;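 note: score merges 667nm spot fluorescence with signal to noise across triplicate slides; reference of the scale not given here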
[13] = probe aCHRDL2 binding to arrayed compounds – biochemical, biotinylated probe, 635/667 nm fluorescence, primary screen (AID 1100); conditions: small-molecule microarray, higher = more signal
[14] = change in splice reporter luminescence, either direction, cell-based, HEK293, spliceosome inhibition project, primary screen (AID 1101); conditions: HEK293 splicing luciferase reporter, 24 h, higher = more signal, called active from +8 up or from −8 down;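 note: HEK293 cells carrying a splicing-competent luciferase reporter gene; test concentration not given here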
[15] = target: Fibroblast growth factor 10 (Homo sapiens) (UniProt O15520); experiment: compounds binding fibroblast growth factor 10 – biochemical, small-molecule microarray, 635 nm fluorescence, primary screen (AID 1102); conditions: FGF10 binding, fluorescence 635 nm, higher = more signal
Chain of Fibroblast growth factor 10 (Homo sapiens) (O15520 whole entry, looked up): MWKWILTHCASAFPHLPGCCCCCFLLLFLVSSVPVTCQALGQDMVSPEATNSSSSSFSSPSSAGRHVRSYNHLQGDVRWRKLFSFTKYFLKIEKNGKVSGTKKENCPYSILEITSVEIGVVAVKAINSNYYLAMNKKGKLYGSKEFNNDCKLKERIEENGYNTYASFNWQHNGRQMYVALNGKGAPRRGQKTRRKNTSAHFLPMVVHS

[16] = system: glycogen synthase kinase-3 (GSK3A per assay name; protocol says GSK3B); experiment: compounds binding glycogen synthase kinase-3 – biochemical, small-molecule microarray, 635 nm fluorescence, GSK3A, primary screen (AID 1103); conditions: fluorescence 635 nm, higher = more signal; note: the record names both GSK3A and GSK3B
[17] = target: Epidermal growth factor receptor (Homo sapiens) (UniProt P00533); experiment: compounds binding epidermal growth factor receptor – biochemical, small-molecule microarray, 635 nm fluorescence, primary screen (AID 1104); conditions: EGFR binding, higher = more signal;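 note: score merges 667 nm emission intensity with spot signal to noise over triplicate slides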
Chain of Epidermal growth factor receptor (Homo sapiens) (P00533 whole entry, looked up): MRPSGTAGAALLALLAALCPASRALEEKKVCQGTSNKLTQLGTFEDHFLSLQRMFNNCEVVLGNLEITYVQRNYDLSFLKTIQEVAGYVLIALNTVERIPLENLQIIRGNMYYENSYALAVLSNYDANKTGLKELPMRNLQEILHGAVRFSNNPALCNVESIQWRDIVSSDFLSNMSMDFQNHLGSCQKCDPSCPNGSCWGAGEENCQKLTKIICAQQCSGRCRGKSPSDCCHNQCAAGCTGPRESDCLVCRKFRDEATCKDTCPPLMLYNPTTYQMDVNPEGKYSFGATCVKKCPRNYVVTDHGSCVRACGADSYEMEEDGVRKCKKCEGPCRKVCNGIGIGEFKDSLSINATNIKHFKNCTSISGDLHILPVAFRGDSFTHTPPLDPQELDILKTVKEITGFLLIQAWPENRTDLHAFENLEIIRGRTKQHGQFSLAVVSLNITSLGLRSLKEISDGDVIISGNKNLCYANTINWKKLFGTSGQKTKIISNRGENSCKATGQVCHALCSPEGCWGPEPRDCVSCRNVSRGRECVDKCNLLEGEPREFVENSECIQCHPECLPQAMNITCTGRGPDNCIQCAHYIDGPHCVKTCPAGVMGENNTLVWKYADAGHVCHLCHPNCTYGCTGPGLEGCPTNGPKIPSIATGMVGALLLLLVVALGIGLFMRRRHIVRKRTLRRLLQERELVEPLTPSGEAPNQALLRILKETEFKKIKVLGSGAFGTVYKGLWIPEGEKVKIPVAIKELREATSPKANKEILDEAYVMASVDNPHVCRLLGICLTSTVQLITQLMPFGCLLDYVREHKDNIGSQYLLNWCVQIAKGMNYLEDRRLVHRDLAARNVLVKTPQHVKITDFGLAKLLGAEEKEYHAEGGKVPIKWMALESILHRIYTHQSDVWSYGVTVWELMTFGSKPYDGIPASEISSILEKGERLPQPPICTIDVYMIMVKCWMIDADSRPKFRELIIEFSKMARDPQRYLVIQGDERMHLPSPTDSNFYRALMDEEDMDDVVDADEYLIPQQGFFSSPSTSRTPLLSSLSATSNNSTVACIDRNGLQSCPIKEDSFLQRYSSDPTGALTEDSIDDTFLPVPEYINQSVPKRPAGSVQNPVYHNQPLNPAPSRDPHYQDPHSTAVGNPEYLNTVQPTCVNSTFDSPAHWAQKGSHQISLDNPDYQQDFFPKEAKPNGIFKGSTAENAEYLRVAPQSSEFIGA

[18] = target: Follistatin-related protein 3 (Homo sapiens) (UniProt O95633); experiment: compounds binding follistatin-related protein 3 – biochemical, small-molecule microarray, 635 nm fluorescence, primary screen (AID 1105); conditions: FSTL3 binding, higher = more signal;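 note: score merges emission near 667 nm and signal to noise per printed spot across three slides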
Chain of Follistatin-related protein 3 (Homo sapiens) (O95633 whole entry, looked up): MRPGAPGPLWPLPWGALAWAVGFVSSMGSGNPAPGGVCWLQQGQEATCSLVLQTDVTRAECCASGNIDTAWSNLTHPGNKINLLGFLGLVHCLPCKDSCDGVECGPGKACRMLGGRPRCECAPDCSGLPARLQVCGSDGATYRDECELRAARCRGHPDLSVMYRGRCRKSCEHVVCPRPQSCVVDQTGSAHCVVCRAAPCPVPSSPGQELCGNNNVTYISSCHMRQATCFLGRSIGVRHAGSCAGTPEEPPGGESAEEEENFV

[19] = target: Dickkopf-related protein 1 (Homo sapiens) (UniProt O94907); experiment: small molecules binding DKK1 protein – biochemical, small-molecule microarray, 635 nm fluorescence scan, primary screen (AID 1106); conditions: higher = more signal;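 note: score merges emission near 667 nm with signal to noise over three replicate slides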
Chain of Dickkopf-related protein 1 (Homo sapiens) (O94907 whole entry, looked up): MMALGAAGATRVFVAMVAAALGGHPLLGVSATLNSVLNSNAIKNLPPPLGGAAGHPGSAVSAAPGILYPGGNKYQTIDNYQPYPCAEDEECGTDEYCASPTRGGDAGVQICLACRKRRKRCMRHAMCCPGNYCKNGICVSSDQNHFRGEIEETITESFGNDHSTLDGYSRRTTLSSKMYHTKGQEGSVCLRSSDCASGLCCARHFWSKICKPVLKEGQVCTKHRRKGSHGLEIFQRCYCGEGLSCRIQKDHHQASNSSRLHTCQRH

[20] = system: Inhibin beta A chain (activin A); experiment: small molecules binding activin A – biochemical, small-molecule microarray, 635 nm fluorescence scan, primary screen (AID 1107); conditions: INHBA, higher = more signal;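 note: mouse activin A protein probed at 4.33 µg/mL on printed slides; score merges bound-protein fluorescence near 667 nm with spot signal-to-noise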

| SMILES | composite z-score [1] | z-score [2] | z-score [3] | z-score [4] | composite z-score [5] | z-score [6] | composite z-score [7] | composite z-score [8] | composite z-score [9] | composite z-score [10] | composite z-score [11] | composite z-score [12] | composite z-score [13] | z-score [14] | composite z-score [15] | composite z-score [16] | composite z-score [17] | composite z-score [18] | composite z-score [19] | composite z-score [20] |
| --- | --- | --- | --- | --- | --- | --- | --- | --- | --- | --- | --- | --- | --- | --- | --- | --- | --- | --- | --- | --- |
| CC(C)=NO[C@H](C)c1cn([C@@H]2COC[C@H]2O)nn1 | 0.629 | -0.173 (inactive) | -1.02 (inactive) | 0.127 (inactive) | 0.242 | 0.132 (inactive) | -0.0936 | 0.683 | 0.562 | 0.0102 | 0.52 | -0.0146 | -0.607 | -0.413 (inactive) | 0.728 | 0.788 | 0.539 | 0.67 | 0.669 | -0.0201 |
| CC(=O)OC[C@H]1O[C@H](CC=NOC[C@@H](O)COCc2ccco2)C=C[C@@H]1OC(C)=O | 1.54 | 0.441 (inactive) | -0.0992 (inactive) | 0.116 (inactive) | -0.275 | 0.53 (inactive) | 0.0658 | 1.77 | -0.084 | 0.495 | 0.717 | -0.233 | -1.06 | -0.0391 (inactive) | 0.397 | 1.24 | 1.58 | 1.37 | 1.74 | 1.14 |
| COc1ccc(COC(=O)NN=C2C[C@@H](O)[C@@H](O)[C@@H]3[C@@H]4C(=O)N(C(C)(C)C)C(=O)[C@@H]4CC[C@@H]23)cc1 | 1.16 | -1.26 (inactive) | -0.573 (inactive) | -0.731 (inactive) | 0.515 | 1.09 (inactive) | -0.005 | 0.0364 | 1.02 | -0.03 | 0.182 | -0.163 | -0.64 | 0.992 (inactive) | 0.189 | 0.787 | 0.314 | 0.967 | 1.16 | -0.105 |
| O=C1C[C@@H](O)[C@@H](O)[C@@H]2[C@@H]3C(=O)N(Cc4ccccc4)C(=O)[C@@H]3CC[C@H]12 | -0.326 | 0.179 (inactive) | -0.253 (inactive) | -0.138 (inactive) | -0.14 | -0.188 (inactive) | -0.107 | 0.497 | 0.545 | -0.0171 | 0.465 | -0.0382 | -0.506 | -0.0414 (inactive) | 0.56 | 0.331 | 0.564 | 0.643 | 0.608 | 0.3 |
| CC(C)=CCCC(C)=CCON=C1C[C@@H](O)[C@@H](O)[C@@H]2[C@@H]3C(=O)N(Cc4ccc5c(c4)OCO5)C(=O)[C@@H]3CC[C@H]12 | 1.44 | 0.329 (inactive) | 0.197 (inactive) | -0.251 (inactive) | 1.93 | 0.103 (inactive) | -0.166 | 0.564 | 0.907 | -0.0271 | 0.567 | -0.101 | -0.257 | 0.294 (inactive) | 0.797 | 0.327 | 0.426 | 0.821 | 0.35 | 1.02 |
| O=C1[C@H]2[C@H]3[C@H](O)[C@H](O)CC(=NOCc4ccccc4)[C@@H]3CC[C@H]2C(=O)N1c1cccc(Oc2ccccc2)c1 | 1.35 | 0.663 (inactive) | 0.277 (inactive) | -0.349 (inactive) | 1.6 | 0.589 (inactive) | 0.266 | 0.889 | 0.64 | -0.0967 | 1.03 | -0.173 | -0.186 | -0.055 (inactive) | 0.485 | 0.38 | 0.201 | 0.48 | 0.0072 | -0.202 |
| C=CCOCC1CN2[C@@H](CC[C@@H](C)[C@@H]2c2ccc(Br)cc2)C(=O)O1 (stereo not given in full) | -0.149 | -0.349 (inactive) | -0.592 (inactive) | 0.338 (inactive) | -0.581 | 0.415 (inactive) | -0.296 | 0.167 | -0.405 | -0.0953 | -0.316 | -0.182 | -0.165 | 0.597 (inactive) | -0.342 | -0.255 | -0.014 | -0.293 | 0.0635 | 0.757 |
| CCOC(=O)CCN1C(=O)[C@H]2[C@H]3[C@H](O)[C@H](O)CC(=NO[C@@H]4O[C@H](CO)[C@@H](O)[C@H](O)[C@H]4O)[C@H]3CC[C@H]2C1=O | -0.145 | -0.703 (inactive) | 0.354 (inactive) | -0.387 (inactive) | 0.211 | 0.389 (inactive) | 0.0008 | 0.404 | 0.195 | -0.115 | 0.29 | 0.198 | -0.141 | -0.265 (inactive) | 0.655 | 0.822 | 0.563 | 0.231 | 0.315 | 0.401 |
| C[C@@H]1CC[C@H]2C(=O)O[C@@H](CN=[N+]=[N-])CN2[C@H]1c1ccc(Br)cc1 | 1.34 | 1.85 (inactive) | -10.5 (active) | 32.7 (active) | 1.69 | 0.176 (inactive) | -0.15 | 0.553 | 0.679 | -0.104 | 0.584 | 0.0195 | -0.669 | 0.659 (inactive) | 0.382 | 0.636 | 0.343 | 0.345 | 0.857 | 0.455 |
